An excerpt weighted towards active compounds, which were near 3.7% of everything screened.
TIM10 inh: growth inhibitors of isogenic TIM10 control yeast, primary screen, counter-screen for tim10-1 yeast inhibitor project, luminescence, uHTS; S. cerevisiae TIM10 strain growth, BacTiter-Glo luminescence, 24 h; inhibition, % at 10 µM; actives 1.4% (n = 330,000); AID 463195, 2010;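 active = inhibition of 40% or more at the single tested concentration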;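 also: wild-type TIM10 isogenic control strain grown at permissive 25 °C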
tim23-1 inh: growth inhibitors of tim23-1 mutant yeast, primary screen, luminescence, uHTS; actives 1.3% (n = 330,000); inhibition, % at 20 µM; S. cerevisiae tim23-1 growth, BacTiter-Glo luminescence, 24 h;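 active = growth inhibition of the mutant yeast at or above 50%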;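 also: temperature-sensitive mutant grown at 25 °C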
PfHsp90 yeast 2: growth inhibition of PfHsp90-expressing yeast, primary screen, antimalarial PfHsp90 inhibitor project, S. cerevisiae, BacTiter-Glo luminescence, single point, set 2. BacTiter-Glo ATP, 48 h; yeast lacking PDR1 and PDR3 efflux regulators. inhibition, % at 9.4 µM. actives 0.32% (n = 310,000). AID 504621, 2011;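 active = every replicate shows inhibition above about 80%, whatever the replicate mean, limit read from the data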
Rce1 inh: yeast Rce1p protease inhibitors, primary screen, biochemical, fluorescence, cell-free homogeneous. CAAX prenyl protease 2 (Saccharomyces cerevisiae (strain ATCC 204508 / S288c)), Q03530. yeast membranes, quenched prenylated peptide cleavage fluorescence. calls only. actives 0.27% (n = 290,000). AID 2563, 2010;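 active = fall in fluorescence gain of 50% or more versus controls, with final raw signal at or below 3038400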
Target sequence (Q03530 whole entry, looked up): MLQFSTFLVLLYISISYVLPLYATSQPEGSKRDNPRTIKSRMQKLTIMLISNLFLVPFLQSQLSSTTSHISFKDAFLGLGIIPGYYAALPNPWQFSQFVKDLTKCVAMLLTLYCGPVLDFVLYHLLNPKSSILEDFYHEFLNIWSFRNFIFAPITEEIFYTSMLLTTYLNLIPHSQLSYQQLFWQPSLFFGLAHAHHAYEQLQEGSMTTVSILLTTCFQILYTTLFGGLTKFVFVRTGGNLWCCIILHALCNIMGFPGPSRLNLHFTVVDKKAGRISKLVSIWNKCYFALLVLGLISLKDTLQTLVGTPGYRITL
tim10-1 inh: growth inhibitors of tim10-1 mutant yeast, primary screen, luminescence, uHTS; actives 2.2% (n = 330,000); inhibition, % at 20 µM; S. cerevisiae tim10-1 ts strain growth, BacTiter-Glo, 24 h;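 active = inhibition of at least 40%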;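 also: mutant grown at 25 °C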
tim10-1 conf: growth inhibitors of tim10-1 mutant yeast, confirmation, single concentration, luminescence, S. cerevisiae; shares compounds with tim10-1 inh; inhibition, % at 20 µM; S. cerevisiae tim10-1 ts strain growth, BacTiter-Glo, 24 h; actives 56% (n = 7,400);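 active = inhibition of yeast growth at or above a set limit in either of two repeat tests at 20 µM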;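 also: tim10-1 mutant grown at permissive 25 °C to find synthetic lethal compounds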
Large screens that a line does not name were inactive (follow-up assays come after a bar, where shown); ! = not active in a repeat.

CC(=O)N1CCN(c2ccc(NC(=O)c3ccco3)cc2Cl)CC1	none
N#Cc1c(F)cccc1NCc1cccs1	none (no result: Rce1 inh)
Cc1cc(Nc2ccc3c(c2)OCCO3)c2cc(Cl)ccc2n1	none
CSc1ccccc1OCc1cc(C(=O)N2CCN(c3ncccn3)CC2)no1	tim10-1 inh 46 | tim10-1 conf inactive
Cc1oc2c(C)c3oc(=O)c4c(c3cc2c1C)CCCC4	tim10-1 inh 54 | tim10-1 conf 55
O=C(NCC1CCCO1)c1ccccc1NS(=O)(=O)c1ccc(F)cc1 (configuration not stated)	none (no result: Rce1 inh)
CC(C)(C)c1csc(SCC(=O)Nc2ccc(Cl)cn2)n1	tim10-1 inh 43 | tim10-1 conf inactive
CSc1nc(-c2ccccc2)cn1-c1ccc(NC(C)=O)cc1	tim10-1 inh 46 | tim10-1 conf 31
Cc1ccc(S(=O)(=O)CC(=O)Nc2nc3ccccc3s2)cc1	none
CCOC(=O)N1CCN(C(=O)c2ccc3nc(N4CCC(C)CC4)sc3c2)CC1	none
COc1ccc(C(C)=O)c(Oc2nc(CN3CCOCC3)nc3scc(-c4cccs4)c23)c1	tim10-1 inh 40.1 | tim10-1 conf inactive
CC(=O)c1ccc(NC(=S)Nc2cccc3ccccc23)cc1	tim10-1 inh 41 | tim10-1 conf inactive
CCCCC(=O)OCC(=O)Nc1ccc(SC(F)F)cc1	none
Cc1c(Cl)cccc1NC(=S)N1CCc2ccccc2C1	tim10-1 inh 51.2 | tim10-1 conf inactive
CCCCCCCCCCCCCCCC[N+](C)(C)CC	PfHsp90 yeast 2 108, tim10-1 inh 79 | tim10-1 conf inactive
O=C(c1cc2c(s1)CCCC2)N1CCN(S(=O)(=O)c2ccccc2C(F)(F)F)CC1	tim10-1 inh 41 | tim10-1 conf inactive
c1ccc2c(c1)[nH]c1c(N3CCOCC3)ncnc12	none
C/C=C/C(=O)OCC(=O)Nc1nc2ccc(C)cc2s1	none
Cc1ccccc1-c1nc(CS(=O)(=O)CC(=O)NC2CCCCC2C)c(C)o1 (configuration not stated)	tim10-1 inh 40.9 | tim10-1 conf inactive
CC(C)CN(CCCNC(=O)CN1C(=O)COc2ccc(S(=O)(=O)N3CCCC3)cc21)CC(C)C	none
O=C(O)c1ccc2c(c1)C(=O)N(c1ccc([N+](=O)[O-])cn1)C2=O	none
O=C(c1cc(COc2ccc(F)cc2Cl)on1)N1CCN(c2cnccn2)CC1	tim10-1 inh 50 | tim10-1 conf 47
CNC(=O)c1c(NC(=O)c2ccco2)sc2c1CCC2	tim10-1 inh 41.2 | tim10-1 conf inactive
CCCN(CCC)C(=O)Cn1c2ccccc2c2nc(=O)cc(C)n21	none
Cc1ccc(S(=O)(=O)NCc2ccc(C(=O)N3CCc4ccccc4C3)cc2)cc1	tim10-1 inh 47 | tim10-1 conf inactive
COCCCNC(=O)Cn1ccc(NC(=O)OCc2ccccc2)nc1=O	none (no result: Rce1 inh)
CCc1nc(N2CCCC(C)C2)c2oc3ccccc3c2n1 (configuration not stated)	none
CCc1cccc(C)c1NC(=S)NCCc1c(C)[nH]c2ccc(C)cc12	tim10-1 inh 41 | tim10-1 conf inactive
COc1ccc(Cl)cc1NC(=S)NCc1ccco1	tim10-1 inh 55.0 (no result: PfHsp90 yeast 2) | tim10-1 conf 36.2
N/C(=N\OC(=O)COc1ccc(Cl)cc1)c1ccc(Cl)cc1	none
Nc1c(C(=O)c2ccccc2)oc2ccccc12	none
COc1cccc(CN2CCN(C(=O)c3ccco3)CC2)c1	none
CCOc1ccc(NC(=O)c2cccc3c2C(=O)N(Cc2cccnc2)C3)cc1	tim10-1 inh 42.5 | tim10-1 conf 34.7
O=C(c1cccnc1Cl)N(Cc1ccccc1)Cc1ccccc1	none
COc1ccc(S(=O)(=O)NC(C)C(=O)NCc2ccccn2)cc1Cl (configuration not stated)	none
Cc1c(Cl)cccc1NC(=O)c1cccc(OC(F)F)c1	tim10-1 inh 47 | tim10-1 conf 48
Cc1ccc([N+](=O)[O-])cc1-c1[nH]c(-c2ccc(O)c(O)c2)nc1-c1ccccc1	none (no result: PfHsp90 yeast 2)
COc1ccc(C(=O)NCC(=O)c2ccccc2)cc1	none
Clc1cccc(/C=N/Nc2ncnc3ccccc23)c1	tim10-1 inh 40 | tim10-1 conf inactive
CCN1c2ccccc2-c2nc3ccccc3n2C1c1cccs1 (configuration not stated)	tim10-1 inh 40 | tim10-1 conf inactive
Clc1ccc(C2=CC(c3ccco3)n3ncnc3N2)cc1 (configuration not stated)	tim10-1 inh 43 | tim10-1 conf 33
O=C1NC(c2ccc(Br)cc2)Nc2sc3c(c21)CCC3 (configuration not stated)	none
CCOC(=O)c1sc2nc3c(cc2c1N)COC(C)(CC)C3 (configuration not stated)	tim10-1 inh 43 | tim10-1 conf inactive
CC(=O)N1CCN(c2ccc(NC(=O)C(C)Oc3ccc(Cl)cc3Cl)cc2)CC1 (configuration not stated)	tim10-1 inh 44.8 | tim10-1 conf 31.0
CCOc1ccc(S(=O)(=O)/N=C(/Nc2ccc(S(N)(=O)=O)cc2)c2ccccc2)cc1	none (no result: Rce1 inh)
CC(C)n1cc2c(N)ncnc2n1	none (no result: TIM10 inh, tim23-1 inh, Rce1 inh, tim10-1 inh)
CC1(C)CC(=O)c2c(nn(-c3ccccc3)c2-c2ccncc2)C1	tim10-1 inh 46 (no result: PfHsp90 yeast 2) | tim10-1 conf 36
CCSc1nc(-c2ccc(OC)cc2)cc(-c2ccccc2)c1C#N	none
CNC(=S)N1N=C(c2cccs2)CC1c1ccc(F)cc1 (configuration not stated)	tim10-1 inh 42.5 | tim10-1 conf inactive
Cc1ccccc1NC(=O)c1ccc(F)c(S(=O)(=O)N2CCN(c3ccccn3)CC2)c1	tim10-1 inh 41.4 | tim10-1 conf 38.6
NC(=S)N1OC[C@@H]2COc3ccc4ccccc4c3[C@@H]21	tim10-1 inh 41 | tim10-1 conf inactive
O=C(Cn1nnc2ccccc2c1=O)N[C@@H](Cc1c[nH]c2ccccc12)C(=O)O	none
Cn1c(=O)c2c(nc(CN3CCN(c4ccccc4)CC3)n2CCCc2ccccc2)n(C)c1=O	tim10-1 inh 43 (no result: PfHsp90 yeast 2) | tim10-1 conf inactive
CN(C)c1nc(NCc2ccccc2)nc(N/N=C/c2ccc3c(c2)OCO3)n1	tim10-1 inh 41 | tim10-1 conf inactive
Cc1ccc(CNC(=O)C(=O)NCC2OCCN2C(=O)c2cccs2)cc1 (configuration not stated)	none
CCN(C(=O)CN1CCN(C)CC1)c1c(N)n(Cc2ccccc2)c(=O)[nH]c1=O	none (no result: Rce1 inh)

Source: PubChem BioAssay (several laboratories)
